# Measurements: PubChem BioAssay AID720706 (Broad Institute, 2013)
# Among all 350,000 compounds or so, about 5,500 (1.6%) were called active.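 How the source made its calls: active means significant combined selectivity score with lowered wild-type GFP, culture density cut under 30%, mutant RFP and density less affected; inactive means any of these conditions unmet.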 What follows is part of a selection rich in actives, with near analogues and random picks from the rest.
# Experiment: GFP drop in mixed WT/humanized-ribosome E. coli culture – GFP/RFP fluorescence, OD600, single point, bacterial rRNA inhibitor project, primary screen (AID 720706)
# Conditions: E. coli WT GFP vs humanized-ribosome RFP mutants, 24 h; GFP signal change (wild-type ribosome): stronger effect = lower value, DMSO median 0, no signal -100; OD600 change: measured here: OD600 growth, DMSO median 0, no signal -100; RFP signal change: measured here: RFP humanized mutant strains, DMSO median 0, no signal -100, concentration not given here
Structure (SMILES),GFP signal change (wild-type ribosome),OD600 change,RFP signal change
CCn1c(C)c(C)c2cc(C(=O)N3CCN(c4cccc(C)c4C)CC3)ccc21,13.4% (inactive),-10.1%,8.15%
O=C(c1ccncc1)N1CC(=O)N2[C@H](C1)[C@@H](c1ccc(C#CCC3CCCC3)cc1)[C@@H]2CO,-32.1% (inactive),-56.8%,7.12%
COc1ccc(NC(=O)CN(Cc2ccccc2)S(C)(=O)=O)cc1OC,7.38% (inactive),3.04%,2.82%
Cc1ccccc1-c1cnc2c(c1)C(=O)N([C@H](C)CO)C[C@H](C)[C@@H](CN(C)C(=O)c1ccccc1)O2,-6.69% (inactive),1.45%,1.42%
CNC[C@H]1OCCCC[C@H](C)Oc2ccc(NS(=O)(=O)c3ccc(Cl)cc3)cc2C(=O)N([C@@H](C)CO)C[C@@H]1C,3.9% (inactive),3.87%,0.215%
Cc1ccccc1OS(=O)(=O)c1cccc([N+](=O)[O-])c1,-22.9% (active),-15.1%,-4.54%
CC1(C(=O)O)CCC(C(=O)Nc2ccc(Cl)c(Cl)c2)C1(C)C (stereo not given),-23.4% (active),-16.1%,-7.62%
CC(=O)/C(=N\Nc1ccc(Cl)cc1Cl)Sc1cccc2cccnc12,-8.55% (inactive),-0.275%,-1.79%
COc1ccc(C#Cc2ccc([C@H]3[C@H]4CN(C(=O)c5cccnc5)CC(=O)N4[C@H]3CO)cc2)cc1,0.302% (inactive),-5.28%,2.11%
CCOC(=O)c1c(N)sc2c1CCCC2=O,1.16% (inactive),-0.897%,-0.662%
Cc1cc(C)c(C#N)c(SCc2[nH]nc3c2C(c2ccccc2)C(C#N)=C(N)O3)n1 (stereo not given),-19.3% (active),-14.2%,7.29%
CC(=O)N(C)C[C@@H]1Oc2ccc(NC(=O)NC(C)C)cc2C(=O)N(C)C[C@H]1C,1.73% (inactive),-0.17%,-0.644%
COc1cccc(CNC(=O)C2CCCN(c3ncnc4c3nc3n4CCCCC3)C2)c1 (stereo not given),-0.749% (inactive),3.87%,-0.866%
O=C(/C=C/c1ccc(Cl)c([N+](=O)[O-])c1)c1ccc(O)cc1,-26.1% (active),-2.69%,9.14%
O=C(NCCCN1CCN(c2ccc(F)cc2)CC1)Nc1ccc([N+](=O)[O-])cc1,-23.1% (active),-16.1%,9.67%
O=C1CN(S(=O)(=O)Cc2ccccc2)C[C@@H]2[C@@H](c3ccc(C#Cc4cccc(F)c4)cc3)[C@@H](CO)N12,-6.58% (inactive),-36.6%,26.9%
N#CC1=C(N)Oc2n[nH]c(CSc3ccccc3)c2C12C(=O)Nc1ccccc12 (stereo not given),-4.64% (inactive),-0.706%,2.2%
COCC(=O)N1CC(=O)N2[C@@H](CO)[C@@H](c3ccc(C#CC(C)C)cc3)[C@@H]2C1,-0.482% (inactive),2.33%,-1.33%
C[C@H](CO)N1C[C@H](C)[C@H](CN(C)C(=O)C2CC2)Oc2ncc(C#Cc3ccccc3)cc2C1=O,-0.859% (inactive),2.9%,-0.79%
CC(C)(C)C(=O)/C(C#N)=C/c1ccc(O)cc1,19.8% (inactive),5.69%,-9.62%

Structure (SMILES),GFP signal change (wild-type ribosome),OD600 change,RFP signal change
CCOc1ccc2nc(C(=O)N3CCCC(C)C3)sc2c1 (stereo not given),-6.88% (inactive),-10.3%,-0.532%
CC1CN(C(=S)Nc2ccc(Br)cc2Cl)CC(C)O1 (stereo not given),0.789% (inactive),0.865%,-2.8%
C[C@@H]1CN([C@H](C)CO)C(=O)c2cc(C#CCN(C)C)cnc2O[C@H]1CN(C)C(=O)NC1CCCC1,3.54% (inactive),11.4%,-1.39%
O=C(Nc1ccc2c(c1)OCO2)C1CC1(Cl)Cl (stereo not given),-1.64% (inactive),3.17%,-2.98%
CNC[C@@H]1Oc2ccc(N(C)C)cc2CC(=O)N(C)C[C@@H]1C,-0.679% (inactive),1.44%,-1.38%
O=C(/C=C/c1cn(-c2ccccc2)nc1-c1ccc2c(c1)OCCO2)NCCCN1CCOCC1,-59.2% (inactive),-80.4%,-18.1%
CN(C)C(=O)c1ccc(-c2ccccc2[C@H]2[C@@H](CO)N(C(=O)C3CCCCC3)[C@H]2C#N)cc1,-3.32% (inactive),0.601%,-4.88%
CCN(CC)CCNC(=O)c1ccc(NC(=O)c2c(F)cccc2Cl)cc1,7.17% (inactive),-3.78%,-0.531%
C[C@@H]1CCCCO[C@H](CN(C)Cc2ccc(C(=O)Nc3ccccc3N)cc2)[C@H](C)CN([C@H](C)CO)C(=O)c2cc(N(C)C)ccc2O1,4.58% (inactive),1.72%,2.24%
COc1ccc2c3c([nH]c2c1)[C@@H](CO)N(C(=O)C1CC1)CC31CCN(Cc2nccs2)CC1,-6.7% (inactive),-0.445%,-3.97%
Cc1ccccc1NC(=S)NC(=O)Cc1ccc(Cl)cc1,-31.6% (active),-2.94%,1.01%
Cc1ccc(Cn2nnc3c(=O)[nH]c(C4CCN(S(=O)(=O)/C=C/c5ccccc5)CC4)nc32)cc1,-1.02% (inactive),-8.59%,5.14%
COc1cccc(CNC(=O)COC(=O)CN2C(=O)NC3(CCCCC3C)C2=O)c1 (stereo not given),3.13% (inactive),0.95%,0.493%
OC[C@@H]1CN(Cc2ccc(-c3ccccc3)cc2)C[C@H](n2cnc3c(NC4CCCC4)ncnc32)O1,-21.9% (active),-14.8%,-2.32%
CO[C@@H]1CN(C)C(=O)c2ccc(NC(=O)Nc3cc(F)ccc3F)cc2OC[C@@H](C)N(C)C[C@@H]1C,-5.36% (inactive),-19.5%,0.48%
Cc1cc(C)n2nc(C(=O)N3CCN(Cc4ccc5c(c4)OCO5)CC3)nc2n1,6.71% (inactive),4.13%,-0.674%
CC(C)c1ccc(NC(=O)C2CCCN(S(=O)(=O)c3cccnc3)C2)cc1 (stereo not given),-15.6% (inactive),-14.1%,-1.15%
COc1ccc(-n2cc(CN(C)Cc3n[nH]c(=O)[nH]3)c(-c3cccc(F)c3)n2)cc1,-10.8% (inactive),-14.6%,-0.58%
O=C(COc1ccc(Cl)cc1)NC(=S)Nc1ccccc1N1CCOCC1,-9.68% (inactive),-9.44%,-2.65%
COc1ccc(S(=O)(=O)Nc2ccc3c(c2)C(=O)N(C)C[C@@H](OC)[C@H](C)CN(C(=O)NC(C)C)[C@H](C)CO3)cc1,2.15% (inactive),-6.48%,0.485%

Structure (SMILES),GFP signal change (wild-type ribosome),OD600 change,RFP signal change
CC(C)NC(=O)Nc1cccc2c1O[C@@H](CN(C)C(=O)NC(C)C)[C@@H](C)CN(C)C2=O,-0.63% (inactive),-5.7%,-0.789%
NN=C(NN=Cc1ccccc1)c1ccccc1,3.05% (inactive),19.4%,-0.189%
Cc1noc(C)c1S(=O)(=O)N(C)C[C@H]1OCCCC[C@H](C)Oc2ccc(NC(=O)c3ccccc3)cc2C(=O)N([C@@H](C)CO)C[C@H]1C,-1% (inactive),-0.308%,2.4%
COc1ccc2c3c(n(C)c2c1)[C@H](CO)NCC31CN(Cc2cc(F)ccc2F)C1,-2.04% (inactive),1.28%,1.51%
N#CCSc1nn(-c2ccc(F)cc2)c(=S)s1,-34% (active),-20.7%,-5.63%
COC(=O)CSc1nnc(NC(=O)CCc2ccccc2)s1,7.96% (inactive),5.71%,-0.746%
CC(C)NC(=O)N1CCCCN2[C@H](CO)[C@H](c3ccc(C#C[C@H](C)O)cc3)[C@H]2C1,5.37% (inactive),11.9%,2.67%
O=C([C@@H]1[C@@H](CO)[C@@H]2Cn3c(ccc(C4=CCCCC4)c3=O)[C@H]1N2Cc1nccs1)N1CCCCC1,-2.47% (inactive),3.59%,1.3%
Cc1ccccc1S(=O)(=O)NC(=O)C1(C)CCN1C(=O)C1(c2ccccc2)CCCC1 (stereo not given),-6.4% (inactive),0.03%,-0.676%
COc1cccc(CN(C)C[C@H]2OCc3ccccc3-c3c(n(C)c4ccccc34)C(=O)N([C@@H](C)CO)C[C@@H]2C)c1,-21.2% (inactive),-41.4%,18.9%
Cc1ccc(S(=O)(=O)N(C)C[C@@H]2Oc3c(NS(=O)(=O)c4ccc(F)cc4)cccc3C(=O)N([C@@H](C)CO)C[C@H]2C)cc1,-1.93% (inactive),3.45%,0.647%
COc1ccc2c3c([nH]c2c1)[C@@H](CO)N(Cc1ccc2c(c1)OCO2)CC31CN(C(=O)Nc2c(C)noc2C)C1,0.081% (inactive),0.39%,1.36%
C[C@H](O)C#Cc1cnc2c(c1)C(=O)N([C@H](C)CO)C[C@H](C)[C@@H](CN(C)C(=O)Nc1ccc(F)cc1)O2,1.18% (inactive),9.67%,-3.38%
O=C(COC(=O)c1ccc(Br)o1)NC12CC3CC(CC(C3)C1)C2,-10.7% (inactive),-7.12%,2.74%
S=C(NCC1CCCO1)N1CCN(c2ccc(Cl)c(Cl)c2)CC1 (stereo not given),-56.8% (inactive),-79.1%,-18.4%
C[C@H](NC(=O)C[C@@H]1C[C@@H]2c3cc(NS(=O)(=O)c4ccc(F)cc4)ccc3O[C@@H]2[C@@H](CO)O1)c1ccccc1,-27.2% (active),-16.8%,2.38%
COc1ccc(S(=O)(=O)N[C@H]2CC[C@H](CCn3cc(C(C)C)nn3)O[C@@H]2CO)cc1,3.72% (inactive),10.4%,1.37%
Cc1ccccc1-c1cc(C(=O)NCc2cccs2)n(CC2CC(c3cccnc3)=NO2)n1 (stereo not given),-17.6% (active),-10.9%,5.68%
CCOC(=O)C(C)n1nc(-c2ccccc2)c2ccccc2c1=O (stereo not given),2% (inactive),4.27%,-0.337%
O=[N+]([O-])c1cccc(/C=N/Nc2ncc(Br)cn2)c1,14.8% (inactive),23.4%,1.61%
